We go through 21 compounds from PubChem BioAssay (NCI).

Each structure is given as a SMILES string. The panel holds about 79,000 compounds, 15% with a hit somewhere; the sample as a whole holds those more often. Values without a mark were called inactive. The source made the active and inactive calls. Cut-off read from the data, not from the text of the source: active = growth inhibition above about 70%; inactive = the rest.

Experiment [1] can be described thus: NCI Yeast Anticancer Drug Screen. Data for the rad50 strain (AID 155).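 Note: 0% = growth of vehicle-only cultures of the same strain.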 The settings on record: S. cerevisiae rad50 strain growth inhibition; at 50.0 µM; stronger effect = higher value. The method, boiled down: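 DNA repair mutant yeast, compound exposure, growth read-out; inhibition is taken relative to vehicle.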
Experiment [2] is described as follows: NCI Yeast Anticancer Drug Screen. Data for the mec2-1 strain (AID 157). The settings on record: S. cerevisiae mec2-1 strain, at 50.0 µM, stronger effect = higher value. The method in brief:
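Test agents were screened against the mec2-1 yeast strain, with defined DNA repair or cell cycle alteration. Growth was scored as inhibition against vehicle-only controls.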

Experiment [3] can be described thus: NCI Yeast Anticancer Drug Screen. Data for the sgs1 mgt1 strain (AID 161).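 Note: 0% = growth of cultures given vehicle only.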 The settings on record: S. cerevisiae sgs1 mgt1 strain, at 50.0 µM, stronger effect = higher value. The method, boiled down: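 Mutant yeast exposed to compound; growth scored against vehicle-only wells.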
Experiment [4] in a line: NCI Yeast Anticancer Drug Screen. Data for the cln2 rad14 strain (AID 165).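 Note: 0% = growth equal to vehicle treated cultures.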 Conditions: S. cerevisiae cln2 rad14 strain, at 50.0 µM, stronger effect = higher value. The method in brief: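 Growth of compound-exposed yeast (cln2 rad14 genotype) measured and expressed as inhibition relative to vehicle.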
A short description of experiment [5]: NCI Yeast Anticancer Drug Screen. Data for the bub3 strain (AID 167). The settings on record: S. cerevisiae bub3 mutant strain, at 50.0 µM, stronger effect = higher value. The method in brief:
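In this screen, a yeast mutant lacking normal mitotic checkpoint function is challenged with compound. Relative growth versus vehicle gives the inhibition value.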

Experiment [6] is described as follows: NCI Yeast Anticancer Drug Screen. Data for the mlh1 rad18 strain (AID 175). Conditions: S. cerevisiae mlh1 rad18 strain growth inhibition; at 50.0 µM; stronger effect = higher value. The method, boiled down:
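In this whole-cell yeast screen, a strain with altered DNA damage repair is challenged with compound, and its growth is measured against matched vehicle-treated controls.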

For `Oc1c(CN2CCN(c3ccccc3)CC2)cc(Br)c2cccnc12`, the growth inhibition is 34% in experiment [1]; 19.9% in experiment [2]; 41.4% in experiment [3]; -0.3% in experiment [4]; 9.4% in experiment [5]; 39.6% in experiment [6].
Consider `Cc1ccccc1NC(=S)NC(=O)c1ccccc1`, for which the growth inhibition in experiment [1] was 30.9%; in experiment [2], 19.2%; in experiment [3], 62.8%; in experiment [4] it was -34.8%; in experiment [5] it was 64%; in experiment [6], 48.2%.
Regarding `O=C(O)[C@@H]1[C@@H]2C[C@@H]3[C@H](OC(=O)[C@@H]31)[C@@H]2O`, the growth inhibition in experiment [1] is -20.9%; in experiment [2] it was -12.2%; in experiment [3], -25.4%; in experiment [4], 1.9%; in experiment [5], -15.8%; in experiment [6] it was -41.4%.
For the compound `C1=Nc2ccccc2/C1=C/C=C/c1ccccc1`, the growth inhibition is 24.6% in experiment [1]; 31.6% in experiment [2]; 28.3% in experiment [3]; 10.2% in experiment [4]; 41.5% in experiment [5]; 21.8% in experiment [6].
As for `CCOC(=O)C1(O)c2ccccc2NC(=S)N1CC(Br)CBr` (stereo unspecified), the growth inhibition in experiment [1] is 19.9%; in experiment [2], -60.3%; in experiment [3] it was 15.8%; in experiment [4] it was -7.6%; in experiment [5], 2.35%; in experiment [6], 32.6%.
In the case of `O=[N+]([O-])c1ccc(Nc2nc3ccccc3s2)cc1`, the growth inhibition in experiment [1] was 6.75%; in experiment [2], 11.8%; in experiment [3], -24.7%; in experiment [4] it was -21.5%; in experiment [5], 5.75%; in experiment [6], 15.2%.
In the case of `COC(=O)C12OCC34C(CC5C(C)=C(O)C(=O)CC5(C)C3C(O)C1O)OC(=O)C(OC(C)=O)C24` (stereo unspecified), the growth inhibition in experiment [1] is 81.5% (active); in experiment [2], 69.5%; in experiment [3], 80.5% (active); in experiment [4], 79.3% (active); in experiment [5], 79% (active); in experiment [6], 84.2% (active).
Regarding `O=S(O)CCCSSc1ccccc1`, the growth inhibition was 38.5% in experiment [1]; 22.4% in experiment [2]; 40.1% in experiment [3]; 56.1% in experiment [4]; 40.7% in experiment [5]; 67.2% in experiment [6].
With `CSc1nc(Cl)nc2[nH]ncc12`, the growth inhibition in experiment [1] is 11.3%; in experiment [2] it was -5.4%; in experiment [3] it was 1.1%; in experiment [4], -17.3%; in experiment [5], 4.45%; in experiment [6], 30.9%.
As to `Nc1cccc([N+](=O)[O-])c1O`, the growth inhibition in experiment [1] is 4.75%; in experiment [2], 2.45%; in experiment [3], 12.7%; in experiment [4], 9.75%; in experiment [5] it was 5.4%; in experiment [6] it was 12.4%.
With `C/C(=N/NC(=O)C1CCCO1)c1ccc(C)cc1` (stereo unspecified), the growth inhibition in experiment [1] was 0.95%; in experiment [2] it was -6.5%; in experiment [3], -4.75%; in experiment [4] it was -92%; in experiment [5], -6.5%; in experiment [6], -28.9%.
As to `Cc1ccc(S(=O)(=O)/C(C#N)=C\N2CCNC2=S)cc1`, the growth inhibition in experiment [1] was -11.7%; in experiment [2], -24.3%; in experiment [3] it was -6.4%; in experiment [4], 13.5%; in experiment [5], 4.4%; in experiment [6], -2.25%.
With `CC1CCC2(CC1)N=C1CCC(C)CC1C1(CCC(C)CC1)N2` (stereo unspecified), the growth inhibition in experiment [1] is -22.4%; in experiment [2], 0.25%; in experiment [3], -32.9%; in experiment [4], -23.1%; in experiment [5], -13.2%; in experiment [6], -11.1%.
For the compound `CC(c1ccccc1)C(C)(C)O` (stereo unspecified), the growth inhibition was 10.2% in experiment [1]; -8.25% in experiment [2]; 27% in experiment [3]; 20.3% in experiment [4]; -14.5% in experiment [5]; -4.95% in experiment [6].
Turning to `COc1ccc(CSc2n[nH]c(=O)[nH]c2=S)cc1`, the growth inhibition was 14.8% in experiment [1]; -4.45% in experiment [2]; -10.4% in experiment [3]; -12.1% in experiment [4]; 4.7% in experiment [5]; 38.4% in experiment [6].
Regarding `Clc1ccccc1C(CI)c1ccccc1Cl`, the growth inhibition in experiment [1] is 25.6%; in experiment [2], 9.75%; in experiment [3], 15.2%; in experiment [4], 13.4%; in experiment [5], -1.2%; in experiment [6], 10.1%.
With `C(=N/OCc1ccccc1)/c1ccncc1`, the growth inhibition in experiment [1] is 45%; in experiment [2], 27.6%; in experiment [3], 45.7%; in experiment [4], 30.2%; in experiment [5], 47.4%; in experiment [6], 46.9%.
For the compound `OC1CC2c3ccccc3C1c1cccc[n+]12` (stereo unspecified), the growth inhibition is 16.2% in experiment [1]; -9.85% in experiment [2]; -4.1% in experiment [3]; -38.7% in experiment [4]; 4.65% in experiment [5]; 14.7% in experiment [6].
`CC(=O)c1ccc(NC(N)=O)cc1`: the growth inhibition in experiment [1] is 2.15%; in experiment [2] it was -10.4%; in experiment [3], 5.3%; in experiment [4], -8.1%; in experiment [5], -7.15%; in experiment [6], -12.5%.
For `Cc1ncc(CO)c(/C=N\NC(N)=S)c1O`, the growth inhibition in experiment [1] was 9.85%; in experiment [2], 4.7%; in experiment [3], 8.3%; in experiment [4], -48.5%; in experiment [5], -39.1%; in experiment [6], -7.25%.
For the compound `CCCCCCC(O)C/C=C\CCCCCCCCO` (stereo unspecified), the growth inhibition is 11.9% in experiment [1]; -20.9% in experiment [2]; 13.3% in experiment [3]; -27.6% in experiment [4]; 27.1% in experiment [5]; 18.4% in experiment [6].
